Holding throughout (test): NCI-60 one-dose screen, 48 h (100 = growth as untreated, 0 = no growth, -100 = all killed)
Settings in all cases: 10 µM unless noted

Assay [1] concerns NCI-H23 lung.
In assay [2] the test system is NCI-H226 lung.
For assay [3], the system named is NCI-H322M lung.
The subject of assay [4] is HOP-62 NSCLC.
For assay [5], the system named is NCI-H460 lung.
Assay [6] has as its system HOP-92 NSCLC.
The test system of assay [7] is NCI-H522 lung.
The test system of assay [8] is A549/ATCC NSCLC.
Assay [9] has as its system 786-0 renal.
Assay [10] deals with DU-145 prostate.
The subject of assay [11] is K-562 leukemia.
Assay [12] has as its system MALME-3M melanoma.
Assay [13] concerns MDA-MB-231 breast.
Assay [14] deals with RXF 393 renal.
Assay [15] concerns SF-268 CNS.
Assay [16] concerns SF-295 CNS.
The subject of assay [17] is SF-539 CNS.
Assay [18] has as its system UACC-257 melanoma.
In assay [19] the test system is M14 melanoma.
Assay [20] deals with COLO 205 colon.

The structures appear in SMILES notation. About 83,000 compounds went through this panel and 20% of them were active in at least one assay; those are over-represented in the sample as a whole.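 48-hour exposure, single concentration, 96-well plates; percent growth endpoint where 0 means no net growth. Active: below 10.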 A number with no mark means an inactive call. Active and inactive are the calls of the source.

Regarding `COc1ccc(/C(C)=C(\c2ccc(OCCN3CCCCCC3)cc2)c2ccc(OC(=O)c3ccccc3)cc2)cc1`, the growth in [1] is 52.2%; in assay [2], 75.3%; in assay [3] it was 80.5%; in assay [4], 75.7%; in [5], 10.2%; in assay [6] it was 54.4%. Besides, the growth was 68.3% in [7]; 41.1% in [8]; 27.5% in assay [9]; 71.8% in assay [10]; 1.82% (active) in assay [11]; 22.7% in assay [12]. Also, the growth in [13] is 52.6%; in [14], 16.4%; in assay [15], 44.4%; in [16], 20.6%; in assay [17], 45.2%; in assay [18], -15.5% (active). Moreover, the growth in assay [19] is -39% (active).

Consider `O=C(N=Nc1c(O)[nH]c2ccccc12)Nc1ccc(Cl)cc1`, for which the growth in [1] is 93%; in assay [2], 95.5%; in [3] it was 75.3%; in [4] it was 98.6%; in assay [5], 91.3%; in [6], 80%. The growth was 89.8% in assay [7]; 92.5% in assay [8]; 97.8% in [9]; 108% in [10]; 81.5% in [11]; 96.3% in [12]. Moreover, the growth in [13] is 102%; in [14], 96.3%; in [15] it was 101%; in assay [16] it was 101%; in assay [17] it was 83.8%; in [18] it was 95.8%. Besides, in assay [19], the growth is 95.3%.

On to `CC1=C(C(=O)n2c3ccccc3c3ccccc32)C(c2cccc([N+](=O)[O-])c2)C(C(=O)n2c3ccccc3c3ccccc32)=C(C)N1`, for which the growth is 91.9% in assay [1]; 96.9% in [2]; 98.4% in assay [3]; 102% in [4]; 102% in [5]; 93.8% in assay [6]. Further, the growth in [7] is 101%; in assay [8], 102%; in assay [9] it was 103%; in assay [10] it was 103%; in [11], 95.8%; in [12], 88.9%. Besides, the growth in assay [13] is 85%; in assay [14] it was 111%; in assay [15], 89.3%; in assay [16], 102%; in assay [17], 98.6%; in [18] it was 106%. In assay [19], the growth is 100%.

`O=C(c1ccc(F)c(Cl)c1)N1c2ccccc2Sc2ccccc21`: the growth was 78.5% in assay [1]; 77.3% in [2]; 102% in assay [3]; 76.6% in assay [4]; 99.5% in assay [5]; 42.5% in assay [7]. Moreover, the growth was 65.6% in assay [8]; 79.8% in [9]; 44.7% in assay [20]; 90.3% in assay [10]; 21.5% in [11]; 64.1% in assay [12]. Besides, the growth in assay [13] was 61%; in [14] it was 70.8%; in [15], 66.8%; in [16], 64.3%; in [17], 62.3%; in assay [18], 61%. The growth in assay [19] is 53.1%.

Take `Nc1ccc([N+](=O)[O-])cc1N=C/C=C/c1ccccc1`: the growth is 76.9% in assay [1]; 72% in assay [2]; 87.8% in [3]; 88% in [4]; 54% in assay [5]; 82.2% in assay [6]. The growth was 10.8% in assay [7]; 72.7% in [8]; 78.6% in [9]; 77.4% in assay [10]; 29.5% in assay [11]; 138% in [12]. Besides, the growth in [13] was 47.6%; in assay [14] it was 85.1%; in [15], 51.4%; in assay [16], 109%; in [17], 79%; in assay [18], 86.5%. Besides, the growth in [19] was 68.4%.

In the case of `CC(C)[C@@]12C[C@@H](OC(=O)COC(=O)c3ccccc3)[C@@](C)(O1)[C@@H]1CC[C@@H](C)[C@H]1[C@@H]2OC(=O)/C=C/c1ccccc1`, the growth in [1] was 90.1%; in assay [2] it was 64.4%; in [3], 87%; in assay [4], 89.5%; in assay [5] it was 95.3%; in [6] it was 76.9%. The growth is 80.9% in assay [7]; 80.9% in assay [8]; 68.7% in assay [9]; 101% in assay [10]; 75.4% in [11]; 106% in [12]. Besides, the growth in [13] was 86.3%; in assay [14], -2.22% (active); in assay [15], 63.4%; in assay [16], 94.5%; in assay [17], 95.4%; in assay [18], 95.3%. Also, in [19], the growth is 104%.

On to `Nc1ncnc2c1c(-c1ccc(Oc3ccccc3)cc1)nn2CC1SSCC1O` (configuration not stated), for which the growth in assay [1] is 49%; in [2] it was 23.4%; in [3], 34.8%; in assay [4] it was 56.9%; in assay [5] it was 28%; in [7] it was 37.8%. Moreover, the growth was 42.3% in assay [8]; 63.8% in assay [9]; 35.2% in [20]; 49% in assay [10]; 11.2% in assay [11]; -34.8% (active) in assay [12]. For the same compound, the growth in [13] was 47%; in [14] it was 17.7%; in assay [15], 48.8%; in [16] it was 73%; in assay [17], 41.2%; in assay [18], 46.6%. Besides, the growth in assay [19] is -73.5% (active).

With `CC/C(Cc1ccccc1)=C(\c1ccc(OCCN2CCCCCC2)cc1)c1ccc(OC(=O)NCc2ccccc2)cc1`, the growth was 74.9% in [1]; 90% in assay [2]; 96.6% in [3]; 82.8% in assay [4]; 5.51% (active) in [5]; 56% in [6]. The growth is 84.7% in assay [7]; 64.4% in assay [8]; 58.4% in assay [9]; 83.2% in assay [10]; -11.8% (active) in assay [11]; 61.3% in [12]. Moreover, the growth in [13] is 74.4%; in [14], 77.4%; in assay [15], 77.3%; in assay [16], 107%; in assay [17], 79.7%; in assay [18], 77.6%. The growth in assay [19] is 56.3%.

Values taken from PubChem BioAssay (NCI).
